Results reported in PubChem BioAssay AID652065 (The Scripps Research Institute Molecular Screening Center, 2013).
About 3,000 (70%) of roughly 4,300 compounds were called active. The set was probably picked from earlier hits. The list is a sample of the results. A number with no mark means an inactive call.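 How the source made its calls: active means inhibition above a per-plate cutoff, the mean inhibition of sample wells plus 3 SD (cut at about 35% in these data); inactive means the rest.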

Assay: small molecules binding CAG repeat RNA – biochemical, fluorescence, confirmation (AID 652065);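 further: loss of TO-PRO-1 fluorescence as compound displaces dye from 1x1 AA loop RNA; 0% = DMSO only wells and 100% = 100 µM mitoxantrone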
Conditions: r(CAG) RNA repeat, TO-PRO-1 dye displacement fluorescence; at 3 µM; hits give high values
With `COc1ccc2c(c1)[C@@]13CCCCC1[C@@H](C2)NCC3` (some centres not stated) the inhibition was -0.72%.
In the case of `O=C1CC(=O)N(Cc2ccccc2)C(=O)N1CCCCCCN1C(=O)CC(=O)N(Cc2ccccc2)C1=O`, the inhibition is reported as 54.7% (active).
In the case of `CC/C(=N\NC(=O)c1ccccc1O)c1c(O)n(Cc2ccccc2)c(=O)[nH]c1=O`, the inhibition is reported as 75.3% (active).
In the case of `COc1cccc(N2C(=O)NC(=O)/C(=C\c3ccc([N+](=O)[O-])s3)C2=O)c1`, the inhibition is reported as 48% (active).
In the case of `COc1ccc(N2C(=O)/C(=C/c3ccco3)C(=O)NC2=S)cc1`, the inhibition is reported as 87% (active).
With `O=C1NC(=O)N(c2ccccc2)C(=O)/C1=C/c1ccc([N+](=O)[O-])s1` the inhibition was 61.7% (active).
For `O=C1NC(=O)N(Cc2ccco2)C(=O)/C1=C\c1ccc(-c2ccc(F)cc2)o1`, the inhibition was 20.4%.
